Reference: PubChem BioAssay (Tox21)
Calls of active or inactive are those of the source. A call without a number means that no potency is given here. Unless noted, calls follow the shape of the dose curve; as a rule, active = well fitted curve in the direction sought with a large enough effect in the repeat runs; inconclusive = weak or mixed curves; inactive = no such curve, though single readings can be large; an effect the other way counts as inactive or inconclusive.

Tests used:
[1] = qHTS assay for small molecule agonists of the p53 signaling pathway - cell viability (AID 651633; calls by dose curve;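 also: p53RE-bla HCT reporter cells with a stable beta-lactamase p53 reporter; nearly all actives have a fitted effect of over 30% in size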)
Method in brief: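 p53RE-bla cells were treated with compound for 16 hours at 37 C. Cytotoxicity was then measured as CellTiter-Glo luminescence after 30 min at room temperature.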

[2] = qHTS assay for small molecules that induce genotoxicity in human embryonic kidney cells expressing luciferase-tagged ATAD5 - cell viability (AID 651634; calls by dose curve; also: nearly all actives have a fitted effect of over 25% in size; also: potency is read from the fitted curve at half-maximal effect)
Method in brief: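 Seeding of 2,000 HEK293T ATAD5-luciferase cells per well preceded pin-tool compound transfer. Plates sat 15.5 hr at 37C under 5% CO2, then fluorescence was read after 30 min with CellTiter-Fluor.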

[3] = qHTS assay for small molecule disruptors of the mitochondrial membrane potential - cell viability (AID 720634; calls by dose curve; also: nearly all actives have a fitted effect of over 20% in size; also: potency is read from the fitted curve at half-maximal effect)
Method in brief: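 Measuring cytotoxicity alongside mitochondrial potential, the screen quantified ATP by luminescence in HepG2 cells after 1 hr compound incubation and a 30 min room-temperature CellTiter-Glo step.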

[4] = qHTS assay for small molecule disruptors of the mitochondrial membrane potential (AID 720635); also: potency is read from the fitted curve at half-maximal effect
Method in brief: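 HepG2 cells exposed to compound 1 hr at 37C, then Mito-MPS dye 30 min. Ratio read of aggregate (540/590 nm) versus monomer (490/535 nm) fluorescence.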

[5] = qHTS assay to test for compound auto fluorescence at 590 nm (red) in HepG2 cells (AID 720674); also: potency is read from the fitted curve at half-maximal effect
Method in brief: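 Fluorescence at 590 nm emission following 540 nm excitation was recorded from HepG2 wells one hour after compound transfer, with DMSO-only wells as vehicle and Rose Bengal sodium equivalency as the scale.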

[6] = qHTS assay to test for compound auto fluorescence at 535 nm (green) in HepG2 cells (AID 720675)
[7] = qHTS assay to test for compound auto fluorescence at 460 nm (blue) in HEK293 cells (AID 720678)
Method in brief: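 Cells were seeded and left to adhere for 4-5 hr at 37C. Compounds were then pin-transferred. After an overnight incubation at 37C under 5% CO2, intrinsic fluorescence at 405/460 nm was measured and referenced to triamterene.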

[8] = qHTS assay to test for compound auto fluorescence at 590 nm (red) in HEK293 cells (AID 720679); also: potency is read from the fitted curve at half-maximal effect
Method in brief: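 Each well held 2,000 HEK293 cells in medium containing 10% dialyzed FBS. Following 4-5 hr attachment at 37C, 23 nL test compound or DMSO was added; plates sat overnight, and red fluorescence (540/590nm) was recorded.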

[9] = qHTS assay to test for compound auto fluorescence at 460 nm (blue) in HEK293 cell free culture (AID 720681)
Method in brief: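 Compounds were added to cell-free DMEM with 10% FBS and fluorescence read directly. The blue channel used 405 nm excitation and 460 nm emission, with triamterene as the reference fluorophore.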

[10] = qHTS assay to test for compound auto fluorescence at 535 nm (green) in HEK293 cell free culture (AID 720682)
Method in brief: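 Each library compound, or DMSO control, is added by pintool to medium alone, comprising DMEM and 10% FBS. Emission at 535 nm following 485 nm excitation is quantified against fluorescein.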

[11] = qHTS assay to test for compound auto fluorescence at 590 nm (red) in HepG2 cell free culture (AID 720684); also: potency is read from the fitted curve at half-maximal effect
Method in brief: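 Compound was pinned into wells holding MEM with 10% FBS and no cells, and red fluorescence was read at Ex/Em 540/590 nm. Signal is expressed as auto fluorescence equivalency relative to Rose Bengal sodium.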

[12] = qHTS assay to test for compound auto fluorescence at 460 nm (blue) in HepG2 cell free culture (AID 720685)
Method in brief: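 Compound (23 nL) or DMSO pinned into cell-free MEM with 10% FBS; blue fluorescence read at 405/460 nm excitation/emission, expressed as auto-fluorescence equivalency to triamterene.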

[13] = qHTS assay to test for compound auto fluorescence at 535 nm (green) in HepG2 cell free culture (AID 720686)
[14] = qHTS assay to test for compound auto fluorescence at 460 nm (blue) in HepG2 cells (AID 720687)
Method in brief: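 HepG2 cells in MEM with 10% FBS, attached overnight at 37 C, were exposed to compound or DMSO for 1 hr at 37 C, 5% CO2. Blue fluorescence was read at 405/460 nm, with triamterene as reference fluorophore.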

[15] = target: Glucocorticoid receptor (Homo sapiens) (UniProt P04150); assay: qHTS assay to identify small molecule agonists of the glucocorticoid receptor (GR) signaling pathway (AID 720691; active = well fitted activation curve with a large enough effect in the signal ratio in the repeat runs, not every such curve was filed as active; inconclusive = weak or mixed curves, or effect the other way; inactive = no such curve, though single readings can be large or run the other way; the % refers to the signal ratio; also: potency is read from the fitted curve at half-maximal effect); details: GR-bla HeLa, beta-lactamase reporter ratio, 18 h; activation: at 62.4 µM (top of the series)
Glucocorticoid receptor (Homo sapiens), sequence (P04150 whole entry, looked up): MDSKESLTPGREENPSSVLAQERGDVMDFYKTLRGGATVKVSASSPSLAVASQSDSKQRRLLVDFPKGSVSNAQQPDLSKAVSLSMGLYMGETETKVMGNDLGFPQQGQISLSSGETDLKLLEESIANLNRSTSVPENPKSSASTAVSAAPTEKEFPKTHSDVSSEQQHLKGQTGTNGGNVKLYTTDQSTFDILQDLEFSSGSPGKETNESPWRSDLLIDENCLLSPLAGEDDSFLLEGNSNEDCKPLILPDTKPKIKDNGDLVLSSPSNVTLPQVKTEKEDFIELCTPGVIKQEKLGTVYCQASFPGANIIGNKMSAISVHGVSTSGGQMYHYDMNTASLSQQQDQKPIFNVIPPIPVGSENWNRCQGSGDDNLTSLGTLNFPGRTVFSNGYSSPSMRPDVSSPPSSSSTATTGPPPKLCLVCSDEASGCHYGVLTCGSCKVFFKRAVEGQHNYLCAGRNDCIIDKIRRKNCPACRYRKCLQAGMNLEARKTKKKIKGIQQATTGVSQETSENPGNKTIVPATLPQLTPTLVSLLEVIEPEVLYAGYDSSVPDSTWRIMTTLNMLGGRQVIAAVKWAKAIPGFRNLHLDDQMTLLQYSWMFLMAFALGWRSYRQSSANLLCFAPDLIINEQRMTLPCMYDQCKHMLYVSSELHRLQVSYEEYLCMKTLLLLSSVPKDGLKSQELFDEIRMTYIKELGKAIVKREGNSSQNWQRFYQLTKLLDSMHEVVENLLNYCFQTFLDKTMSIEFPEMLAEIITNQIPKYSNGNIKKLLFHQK
Method in brief: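 Reporter read-out: fluorescence intensity following 2 h room-temperature LiveBLAzer B/G FRET substrate loading. Prior step: GR-bla HeLa cells held 4 h, then treated 18 h at 37 C.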

[16] = target: Glucocorticoid receptor (Homo sapiens) (UniProt P04150); assay: qHTS assay to identify small molecule antagonists of the glucocorticoid receptor (GR) signaling pathway (AID 720692; active = well fitted inhibition curve with a large enough effect in the signal ratio in the repeat runs, not every such curve was filed as active; inconclusive = weak or mixed curves, or effect the other way; inactive = no such curve, though single readings can be large or run the other way; the % refers to the signal ratio)
Method in brief: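 Dexamethasone (5 nM final) stimulated a stably integrated GRE-beta-lactamase reporter in HeLa cells during 18 h co-incubation with compounds; signal was quantified as fluorescence intensity of B/G FRET substrate after 2 h.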

[17] = qHTS assay for small molecules that induce genotoxicity in human embryonic kidney cells expressing luciferase-tagged ATAD5 (AID 651632); also: nearly all actives have a fitted effect of over 15% in size
Method in brief: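 Reporter cells (HEK293T) express luciferase-tagged ATAD5, a protein that accumulates after DNA damage. Treat 16 hr at 37C/5% CO2, add Amplite, wait 30 min at RT, and read luminescence.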

[18] = qHTS assay to test for compound auto fluorescence at 535 nm (green) in HEK293 cells (AID 720680)
[19] = qHTS assay to test for compound auto fluorescence at 590 nm (red) in HEK293 cell free culture (AID 720683); also: potency is read from the fitted curve at half-maximal effect
Method in brief: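 Cell-free wells of DMEM with 10% FBS received compound, and intrinsic fluorescence was read at excitation/emission 540/590 nm. Values expressed as equivalence to Rose Bengal sodium.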
Tags tell the direction and shape of the fitted curve or compound fluorescence and quenching.

Row | SMILES | Potency [1] | Potency [2] | Potency [3] | Potency [4] | Potency [5] | Potency [6] | Potency [7] | Potency [8] | Potency [9] | Potency [10] | Potency [11] | outcome [12] | Potency [13] | outcome [14] | Potency [15] | Potency [16] | Potency [17] | Potency [18] | Potency [19]
1 | Cc1cccc(C)c1Nc1ncccc1C(=O)O | inactive | inactive | inactive | 23.7 µM (active) | inactive | inactive | inactive | inactive | inactive | inactive | inactive | inactive | inactive | inactive | inactive | inactive | – | – | –
2 | O=C(O)c1c(Cl)c(Cl)c(Cl)c(Cl)c1-c1c2cc(I)c(=O)c(I)c-2oc2c(I)c(O)c(I)cc12 | – | 26.6 µM (active) | inactive | – | 11.2 µM (active) | inactive | inactive | 11.2 µM [fluorescent] (active) | inactive | inactive | 11.2 µM [fluorescent] (active) | – | inactive | inactive | – | – | inactive | inactive | 11.2 µM [fluorescent] (active)
3 | CCOC(=O)C1=C(COCCN)NC(C)=C(C(=O)OC)C1c1ccccc1Cl (stereo not given) | – | – | inactive | – | inactive | inactive | inactive | inactive | inactive | inactive | inactive | inactive | inactive | inactive | – | inactive | inactive | inactive | –
4 | Clc1ccc(COC(Cn2ccnc2)c2ccc(Cl)cc2Cl)c(Cl)c1 (stereo not given) | – | inactive | inactive | – | inactive | inactive | inactive | inactive | – | inactive | inactive | inactive | inactive | inactive | – | inactive | inactive | inactive | –
5 | CCCCCCCCCCCCCCCC(=O)OCCC1CCN(CCCN2c3ccccc3Sc3ccc(S(=O)(=O)N(C)C)cc32)CC1 | – | inactive | inactive | – | inactive | inactive | inactive | inactive | – | inactive | inactive | inactive | inactive | inactive | inactive | inactive | inactive | inactive | –
6 | [O]=[Bi][O][Bi]=[O] | inactive | inactive | inactive | inactive | inactive | inactive | inactive | inactive | inactive | inactive | inactive | inactive | inactive | inactive | inactive | – | – | inactive | inactive
7 | CCC(=O)NS(=O)(=O)c1ccc(-c2c(-c3ccccc3)noc2C)cc1 | – | – | inactive | – | inactive | inactive | inactive | inactive | – | inactive | inactive | inactive | inactive | inactive | – | inactive | inactive | inactive | inactive
8 | CC(C)N=c1cc2n(-c3ccc(Cl)cc3)c3ccccc3nc-2cc1Nc1ccc(Cl)cc1 | – | inactive | inactive | – | inactive | – | inactive | inactive | inactive | inactive | inactive | inactive | inactive | inactive | inactive | – | inactive | inactive | –
9 | CCc1ccc2c(c1)N(CC(C)CN(C)C)c1ccccc1S2 (stereo not given) | – | 33.5 µM (active) | inactive | – | inactive | inactive | inactive | inactive | inactive | inactive | – | inactive | inactive | inactive | inactive | – | inactive | inactive | inactive
10 | C[C@H]1C[C@@H]2[C@H]([C@@H](O)C[C@@]3(C)[C@H]2CC[C@]3(O)C(=O)COC(=O)CCC(=O)O)[C@@]2(C)C=CC(=O)C=C12 | inactive | inactive | inactive | – | inactive | inactive | inactive | inactive | inactive | inactive | inactive | inactive | inactive | inactive | 0.0268 µM [inconclusive] (active) | – | – | inactive | inactive
11 | CCCCCCCC(=O)CC[C@@H]1[C@@H](C/C=C\CCCC(=O)OC(C)C)[C@@H](O)C[C@H]1O | – | – | 26.6 µM (active) | – | inactive | inactive | inactive | inactive | inactive | inactive | inactive | inactive | inactive | inactive | – | – | inactive | inactive | inactive
12 | COc1ccc(CC2c3cc(OC)c(OC)cc3CC[N+]2(C)CCC(=O)OCCCCCOC(=O)CC[N+]2(C)CCc3cc(OC)c(OC)cc3C2Cc2ccc(OC)c(OC)c2)cc1OC (stereo not given) | – | inactive | inactive | – | inactive | – | inactive | inactive | inactive | inactive | inactive | inactive | inactive | inactive | 1.29 µM [inconclusive] (active) | – | inactive | inactive | –
13 | CC(C)[C@@H](C)/C=C/[C@@H](C)[C@H]1CC[C@H]2/C(=C/C=C3\C[C@@H](O)CC[C@@H]3C)CCC[C@]12C | – | – | inactive | – | inactive | inactive | inactive | inactive | inactive | inactive | inactive | inactive | inactive | inactive | – | – | inactive | inactive | inactive
14 | O=C1CSC2(CCN(CCCN3c4ccccc4Sc4ccc(Cl)cc43)CC2)N1 | – | – | inactive | – | inactive | inactive | inactive | inactive | inactive | inactive | inactive | inactive | inactive | inactive | – | – | inactive | inactive | inactive
